Assay results: the antibiotic and cytotoxicity screens of Wong et al. (2023)
Among all 39,000 compounds or so, about 1,500 (3.8%) were called active. The sample as a whole holds a higher share of actives than the screen did.

What follows are molecules tested on HSkMC (human skeletal muscle cells) (assay: cytotoxicity call (relative viability < 0.9)). Conditions: 10 µM.

Compound	cytotoxicity call
Cc1noc(C)c1S(=O)(=O)Nc1ccc2c(c1)CC(=O)N([C@@H](C)CO)C[C@@H](C)[C@H](CN(C)C(=O)NC(C)C)O2	inactive
C[C@@H]1CCCCO[C@@H](CN(C)Cc2ccc(C(=O)Nc3ccccc3N)cc2)[C@@H](C)CN([C@H](C)CO)C(=O)c2cc(NC(=O)Nc3ccc(F)cc3)ccc2O1	inactive
COc1ccccc1CN(C)C[C@@H]1OCc2ccccc2-c2c(n(C)c3ccccc23)C(=O)N([C@@H](C)CO)C[C@H]1C	inactive
C[C@H]1CN([C@@H](C)CO)C(=O)Cc2cc(NS(=O)(=O)c3cccs3)ccc2O[C@@H]1CN(C)Cc1ccc(Oc2ccccc2)cc1	inactive
Cc1noc(C)c1S(=O)(=O)N(C)C[C@@H]1Oc2ccc(NC(=O)CCC(F)(F)F)cc2CC(=O)N([C@@H](C)CO)C[C@H]1C	inactive
O=C(N[C@@H](c1ccccc1)c1ccc2ccccc2n1)C1CCN(Cc2cccc(C(F)(F)F)c2)CC1	inactive
COc1ccc(CN(C)C[C@@H]2OCCCC[C@@H](C)Oc3ccc(NC(=O)Nc4cccc5ccccc45)cc3C(=O)N([C@@H](C)CO)C[C@H]2C)cc1	active
CC(C)NC(=O)N(C)C[C@@H]1OCCCC[C@H](C)Oc2ccc(NC(=O)Nc3ccc(C(F)(F)F)cc3)cc2C(=O)N([C@@H](C)CO)C[C@@H]1C	active
C[C@H]1CCCCO[C@@H](CN(C)Cc2ccc(C(F)(F)F)cc2)[C@@H](C)CN([C@@H](C)CO)C(=O)c2cc(NC(=O)NC3CCCCC3)ccc2O1	active
Cc1noc(C)c1S(=O)(=O)Nc1ccc2c(c1)C(=O)N([C@@H](C)CO)C[C@H](C)[C@@H](CN(C)S(=O)(=O)c1cn(C)cn1)O2	inactive
C[C@@H]1CN([C@@H](C)CO)C(=O)Cc2cc(NC(=O)Nc3ccc(C(F)(F)F)cc3)ccc2O[C@H]1CN(C)S(=O)(=O)c1ccc(Cl)cc1	inactive
C[C@H](CO)N1C[C@H](C)[C@H](CN(C)C(=O)Nc2ccc(F)cc2)Oc2c(NC(=O)Nc3ccc(C(F)(F)F)cc3)cccc2C1=O	active
COc1ccccc1C#Cc1ccc2c(c1)O[C@H](CN(C)Cc1cncnc1)[C@@H](C)CN([C@@H](C)CO)S2(=O)=O	inactive
C[C@H](CO)N1C[C@H](C)[C@@H](CN(C)Cc2ccncc2)Oc2c(NS(=O)(=O)c3ccccc3)cccc2C1=O	inactive
C[C@@H]1CCCCO[C@@H](CN(C)Cc2ccc(C(F)(F)F)cc2)[C@@H](C)CN([C@H](C)CO)C(=O)c2cc(NC(=O)Nc3ccc(C(F)(F)F)cc3)ccc2O1	inactive
C[C@H](CO)N1C[C@H](C)[C@@H](CN(C)Cc2ccc(Cl)c(Cl)c2)Oc2ccc(NS(=O)(=O)c3ccc(Cl)cc3)cc2C1=O	active
CC(C)C#Cc1cnc2c(c1)C(=O)N([C@@H](C)CO)C[C@@H](C)[C@@H](CN(C)S(=O)(=O)c1cn(C)cn1)O2	inactive
C[C@@H]1CN([C@H](C)CO)C(=O)Cc2cc(NC(=O)Nc3ccc(C(F)(F)F)cc3)ccc2O[C@H]1CN(C)C(=O)NC1CCCCC1	inactive
Cc1noc(C)c1S(=O)(=O)Nc1ccc2c(c1)C(=O)N([C@H](C)CO)C[C@H](C)[C@H](CN(C)Cc1ccc(Cl)c(Cl)c1)OCCCC[C@@H](C)O2	inactive
C[C@H]1CN([C@@H](C)CO)C(=O)c2cc(NC(=O)Cc3cn(C)c4ccccc34)ccc2O[C@H]1CN(C)Cc1ccc(Oc2ccccc2)cc1	inactive
COc1ccc(NC(=O)Nc2cccc3c2O[C@@H](CN(C)Cc2ccc(Oc4ccccc4)cc2)[C@@H](C)CN([C@H](C)CO)C3=O)cc1	active
COc1ccc(S(=O)(=O)Nc2ccc3c(c2)C(=O)N([C@H](C)CO)C[C@H](C)[C@@H](CN(C)Cc2ccc(C(F)(F)F)cc2)OCCCC[C@H](C)O3)cc1	inactive
COc1ccc(NC(=O)Nc2ccc3c(c2)CC(=O)N([C@@H](C)CO)C[C@H](C)[C@H](CN(C)Cc2ccc(-c4ccccc4)cc2)O3)cc1	inactive

Compound	cytotoxicity call
CO[C@H]1CN(C)C(=O)c2cc(NS(=O)(=O)CC(F)(F)F)ccc2OC[C@@H](C)N(C(=O)NC(C)C)C[C@@H]1C	inactive
COc1ccc(CN(C)C[C@@H]2Oc3ccc(NC(=O)Nc4ccc(C(F)(F)F)cc4)cc3CC(=O)N([C@H](C)CO)C[C@@H]2C)cc1	active
COc1ccc(NC(=O)Nc2ccc3c(c2)[C@H]2C[C@H](CC(=O)N4CCN(C)CC4)O[C@@H](CO)[C@H]2O3)cc1	inactive
Cc1ccc(S(=O)(=O)N(C)C[C@H]2Oc3c(NS(=O)(=O)c4c(C)noc4C)cccc3C(=O)N([C@@H](C)CO)C[C@H]2C)cc1	inactive
C[C@H]1CCCCO[C@H](CN(C)Cc2ccc(C(F)(F)F)cc2)[C@@H](C)CN([C@@H](C)CO)C(=O)c2cc(NS(=O)(=O)c3ccc(Cl)cc3)ccc2O1	active
COc1ccc(NC(=O)Nc2cccc3c2O[C@@H](CN(C)Cc2ccc(Cl)c(Cl)c2)[C@H](C)CN([C@@H](C)CO)C3=O)cc1	inactive
Cc1ccc(S(=O)(=O)Nc2ccc3c(c2)C(=O)N([C@@H](C)CO)C[C@H](C)[C@@H](CN(C)C(=O)Nc2c(C)noc2C)OCCCC[C@@H](C)O3)cc1	inactive
O=C(C[C@H]1C=C[C@@H](NC(=O)c2cccc(F)c2)[C@H](CO)O1)NCCN1CCCC1	inactive
C[C@@H]1CCCCO[C@@H](CN(C)Cc2ccc3c(c2)OCO3)[C@@H](C)CN([C@H](C)CO)C(=O)c2cc(NC(=O)Nc3ccc(C(F)(F)F)cc3)ccc2O1	inactive
Cc1ccc(S(=O)(=O)Nc2ccc3c(c2)C(=O)N([C@@H](C)CO)C[C@H](C)[C@@H](CN(C)Cc2ccc(Cl)c(Cl)c2)O3)cc1	active
CC(C)=CCc1c2c(c3occ(-c4ccc(O)cc4)c(=O)c3c1O)C=CC(C)(C)O2	inactive
C[C@H]1CCCCO[C@@H](CN(C)C(=O)Nc2ccc3c(c2)OCO3)[C@@H](C)CN([C@@H](C)CO)C(=O)c2cc(NC(=O)Cc3ccccc3)ccc2O1	inactive
COc1ccccc1CN(C)C[C@@H]1OCc2ccccc2-c2c(n(C)c3ccccc23)C(=O)N([C@@H](C)CO)C[C@@H]1C	inactive
C[C@H]1CN([C@@H](C)CO)C(=O)c2cc(NC(=O)Cc3ccccc3)ccc2O[C@@H]1CN(C)S(=O)(=O)c1ccccc1	inactive
CC(C)NC(=O)Nc1ccc2c(c1)C(=O)N([C@@H](C)CO)C[C@@H](C)[C@H](CN(C)S(=O)(=O)c1cn(C)cn1)O2	inactive
C[C@H](CO)N1C[C@H](C)[C@H](CN(C)C(=O)Cc2ccccc2)OCCCC[C@H](C)Oc2ccc(NC(=O)Nc3ccc4c(c3)OCO4)cc2C1=O	inactive
COc1ccc(NC(=O)Nc2ccc3c(c2)C(=O)N([C@@H](C)CO)C[C@H](C)[C@@H](CN(C)CC2CCCCC2)O3)cc1	inactive
C[C@@H]1CN([C@H](C)CO)C(=O)c2cc(NC(=O)CCC(F)(F)F)ccc2O[C@@H](C)CCCCO[C@H]1CN(C)Cc1ccc(Cl)c(Cl)c1	active
COc1cccc(NC(=O)C[C@H]2CC[C@H]3[C@H](COc4ccc(NC(=O)C5CCOCC5)cc4C(=O)N3C)O2)c1	inactive
CC(C)NC(=O)Nc1ccc2c(c1)C(=O)N([C@@H](C)CO)C[C@@H](C)[C@@H](CN(C)C(=O)Nc1ccc(C(F)(F)F)cc1)OCCCC[C@@H](C)O2	inactive
COc1ccc(NC(=O)Nc2ccc3c(c2)C(=O)N([C@H](C)CO)C[C@H](C)[C@H](CN(C)S(=O)(=O)c2cccs2)OCCCC[C@H](C)O3)cc1	inactive
Cc1noc(C)c1NC(=O)Nc1ccc2c(c1)C(=O)N([C@H](C)CO)C[C@H](C)[C@H](CN(C)C(=O)Cc1ccccc1)OCCCC[C@@H](C)O2	inactive
C[C@H]1CN([C@@H](C)CO)C(=O)c2cc(C#Cc3ccncc3)cnc2O[C@@H]1CN(C)S(=O)(=O)c1ccccc1F	inactive

Compound	cytotoxicity call
Cc1ccc(S(=O)(=O)Nc2ccc3c(c2)C(=O)N([C@@H](C)CO)C[C@H](C)[C@H](CN(C)Cc2ccc(C(=O)O)cc2)OCCCC[C@@H](C)O3)cc1	inactive
C[C@H](CO)N1C[C@H](C)[C@H](CN(C)C(=O)Nc2ccc(C(F)(F)F)cc2)Oc2ccc(NC(=O)Nc3ccc(C(F)(F)F)cc3)cc2C1=O	inactive
COc1ccc(NC(=O)N(C)C[C@H]2Oc3c(NC(=O)C4CC4)cccc3C(=O)N([C@@H](C)CO)C[C@@H]2C)cc1	inactive
C[C@@H]1CCCCO[C@H](CN(C)Cc2ccccc2)[C@H](C)CN([C@H](C)CO)C(=O)c2cc(NC(=O)Nc3cccc4ccccc34)ccc2O1	active
CC(C)(C)[S@@](=O)N1Cc2cc(C(=O)NCc3ccccc3F)nc(-c3cccc(-c4cccnc4)c3)c2[C@H]1CCO	inactive
CC(C)NC(=O)Nc1ccc2c(c1)CC(=O)N([C@H](C)CO)C[C@@H](C)[C@@H](CN(C)Cc1ccc(-c3ccccc3)cc1)O2	inactive
C[C@@H]1CN([C@H](C)CO)C(=O)c2cc(NS(=O)(=O)c3cccs3)ccc2O[C@@H]1CN(C)CC1CC1	inactive
O=C(C[C@H]1CC[C@@H]2[C@H](COC[C@H](O)CN2C(=O)Nc2ccc(Cl)c(Cl)c2)O1)NCc1ccc(Cl)c(Cl)c1	inactive
Cc1noc(C)c1S(=O)(=O)N(C)C[C@@H]1Oc2ccc(NS(=O)(=O)c3ccc(Cl)cc3)cc2C(=O)N([C@H](C)CO)C[C@@H]1C	inactive
C[C@@H]1CCCCO[C@@H](CN(C)C(=O)Nc2ccccc2)[C@@H](C)CN([C@H](C)CO)C(=O)c2cc(NC(=O)Nc3ccc4c(c3)OCO4)ccc2O1	inactive
C[C@@H]1CN([C@H](C)CO)C(=O)c2c(c3ccccc3n2C)-c2ccccc2CO[C@H]1CN(C)C(=O)c1cc(Cl)cc(Cl)c1	active
COc1ccc2c3c(n(c2c1)C)[C@@H](CO)N(C[C@]13CN(C1)C(=O)c1ccncc1)C(=O)C1CCOCC1	inactive
O=C(C[C@@H]1CC=CC[C@@H](NC(=O)OCC2c3ccccc3-c3ccccc32)C(=O)OC[C@@H](Cc2ccccc2)NC1=O)N[C@@H](CO)Cc1ccccc1	inactive
COc1ccccc1S(=O)(=O)N[C@H]1CC[C@H](CCNC(=O)C2CCOCC2)O[C@H]1CO	inactive
C[C@@H]1CN([C@H](C)CO)C(=O)c2cc(NC(=O)Nc3ccc(C(F)(F)F)cc3)ccc2O[C@H]1CN(C)Cc1ccc(-c2ccccc2)cc1	active
COc1ccc(S(=O)(=O)N(C)C[C@H]2OCCCC[C@H](C)Oc3ccc(NS(=O)(=O)c4cn(C)cn4)cc3C(=O)N([C@@H](C)CO)C[C@H]2C)cc1	active
C[C@@H]1CCCCO[C@@H](CN(C)Cc2ccc3c(c2)OCO3)[C@@H](C)CN([C@@H](C)CO)C(=O)c2cc(NC(=O)Nc3cccc4ccccc34)ccc2O1	inactive
C[C@@H]1CN([C@@H](C)CO)C(=O)c2c(c3ccccc3n2C)-c2ccccc2CO[C@@H]1CN(C)Cc1ccc(C(F)(F)F)cc1	inactive
CN(C)S(=O)(=O)c1ccc(CN)cc1	inactive
C[C@H]1CN([C@@H](C)CO)C(=O)Cc2cc(NS(C)(=O)=O)ccc2O[C@@H]1CN(C)Cc1ccc(C(F)(F)F)cc1	inactive
CC(C)NC(=O)Nc1ccc2c(c1)C(=O)N([C@H](C)CO)C[C@@H](C)[C@@H](CN(C)S(=O)(=O)c1cn(C)cn1)O2	inactive
C[C@@H]1CCCCO[C@H](CN(C)Cc2ccc(C(=O)O)cc2)[C@H](C)CN([C@@H](C)CO)C(=O)c2cc(NS(=O)(=O)c3ccc(F)cc3)ccc2O1	inactive
